Results with a measured potency or affinity are listed apart. Results filed as inconclusive are left out. The source made the active and inactive calls.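 The calls were made as follows, unless noted: active = a dose-response fit showing signal loss, with half-maximal concentration no higher than twice the top tested dose; inconclusive = flat fit between 30% and 70% signal loss, or poor fit; inactive = the rest.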
Experiments:
[1] = Cryptococcus neoformans growth inhibition, dose response, Alamar Blue, cherry-picks (AID 686998;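 active = falling signal with fitted half-maximal potency no higher than twice the top valid tested dose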)
[2] = HepG2 cell cytotoxicity, dose response, cytotoxicity control, cherry-picks, set 2 (AID 687002)
[3] = HeLa cell cytotoxicity, dose response, cytotoxicity control, ATP luminescence, cherry-pick samples (AID 687004;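 active = a fitted half-maximal concentration no higher than twice the top valid tested dose, with signal falling as cells die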)
[4] = inducers of Cryptococcus neoformans cell lysis, dose response, AK release luminescence, cherry-picks (AID 687000;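 active = fitted dose curve reaches 40% lysis signal rise at or below the highest valid concentration tested for that sample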;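 also: luminescent detection of adenylate kinase leaking from lysed yeast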)

| Structure (SMILES) | outcome [1] | outcome [2] | outcome [3] | outcome [4] |
| --- | --- | --- | --- | --- |
| CCN(Cc1ccccc1)C(=O)COc1ccccc1 | inactive | inactive | inactive |  |
| COC(=O)C1=C(C)N(Cc2ccc(Br)cc2)C(=S)NC1c1ccc(F)cc1 (stereo unspecified) | inactive | inactive |  |  |
| CCCC(=O)Nc1ccc2c(c1)C(=O)N(C)C[C@H](OC)[C@@H](C)CN(C(=O)c1cccnc1)[C@@H](C)CO2 | inactive | inactive | inactive |  |
| Cc1ccc(CSc2ncnc3c2cnn3-c2ccc(C)cc2)cc1 | inactive | inactive |  |  |
| Cc1ccc(S(=O)(=O)N[C@H]2C=C[C@@H](CC(=O)N3CCC(Cc4ccccc4)CC3)O[C@H]2CO)cc1 | inactive | inactive | inactive |  |
| C[C@@H]1CCCCO[C@H](CN(C)S(=O)(=O)c2cccs2)[C@@H](C)CN([C@@H](C)CO)C(=O)c2cc(NC(=O)CCC(F)(F)F)ccc2O1 | inactive | inactive | inactive |  |
| CC(C)NC(=O)Nc1ccc2c(c1)C(=O)N([C@@H](C)CO)C[C@H](C)[C@@H](CN(C)S(=O)(=O)c1cccs1)OCCCC[C@H](C)O2 | inactive | inactive | inactive |  |
| O=C(NCCN1CCCCC1)[C@@H]1N[C@@H]2c3ccc(-c4ccncc4)c(=O)n3C[C@@H]2[C@H]1CO | inactive | inactive | inactive |  |
| COC(=O)C1=C(C)N(Cc2ccccc2)C(=S)N[C@H]1c1ccc(Br)cc1 | inactive | inactive | inactive |  |
| O=C(N[C@H]1CC[C@H](CCn2cc(-c3ccccn3)nn2)O[C@H]1CO)c1ccc(F)cc1 | inactive | inactive |  |  |
| O=C(CSc1ncnc2c1cnn2-c1ccccc1)Nc1ccc2c(c1)OCO2 | inactive |  | inactive | inactive |
| O=C(NCCc1ccccc1)[C@@H]1[C@@H](CO)[C@@H]2Cn3c(cccc3=O)[C@H]1N2C(=O)C1CCC1 | inactive | inactive | inactive |  |
| C[C@H](CO)N1C[C@H](C)[C@@H](CN(C)CC2CCOCC2)Oc2ncc(C#Cc3ccc(F)cc3)cc2C1=O | inactive | inactive | inactive |  |
| C[C@@H]1CCCCO[C@@H](CN(C)C(=O)CCCN(C)C)[C@@H](C)CN([C@H](C)CO)C(=O)c2cc(NC(=O)Cc3ccccc3)ccc2O1 | inactive | inactive | inactive |  |
| C[C@H](CO)N1C[C@H](C)[C@H](CN(C)C(=O)Nc2cccc3ccccc23)Oc2ccc(NC(=O)Cc3ccccc3)cc2CC1=O | inactive | inactive | inactive |  |
| C[C@@H]1CCCCO[C@@H](CN(C)C(=O)Nc2ccc3c(c2)OCO3)[C@@H](C)CN([C@H](C)CO)C(=O)c2cc(NC(=O)Nc3cccc4ccccc34)ccc2O1 | inactive | inactive | inactive |  |
| Cc1cccc(C)c1NC(=O)C1CCCN1C(=O)NCc1ccccc1 (stereo unspecified) | inactive | inactive | inactive |  |
| CC(C)C#Cc1ccc([C@@H]2[C@H](CO)N3CCCCN(C(=O)c4ccc5c(c4)OCO5)C[C@@H]23)cc1 | inactive | inactive | inactive |  |
| C[C@H]1CN([C@@H](C)CO)C(=O)Cc2cc(N(C)C)ccc2O[C@@H]1CN(C)C(=O)Nc1ccc(C(F)(F)F)cc1 | inactive | inactive | inactive |  |
| COCCNC(=O)C[C@H]1C[C@@H]2c3cc(NC(=O)C4CCC4)ccc3O[C@@H]2[C@H](CO)O1 | inactive | inactive | inactive |  |
| CC(C)CC#Cc1cnc2c(c1)C(=O)N([C@H](C)CO)C[C@H](C)[C@H](CN(C)C(=O)c1cccnc1)O2 | inactive | inactive | inactive |  |
| C[C@@H]1CN([C@H](C)CO)S(=O)(=O)c2ccc(C#C[C@@H](C)O)cc2O[C@@H]1CN(C)Cc1ccncc1 | inactive | inactive | inactive |  |
| C[C@H]1CN([C@@H](C)CO)C(=O)c2ccccc2-c2ccccc2CO[C@H]1CN(C)S(=O)(=O)c1cccc(C#N)c1 | inactive | inactive | inactive |  |
| Cc1noc(C)c1S(=O)(=O)Nc1ccc2c(c1)CC(=O)N([C@H](C)CO)C[C@H](C)[C@@H](CN(C)S(=O)(=O)c1cn(C)cn1)O2 | inactive | inactive | inactive |  |
| Cc1noc(C)c1NC(=O)N(C)C[C@H]1OCCCC[C@H](C)Oc2ccc(NC(=O)NC(C)C)cc2C(=O)N([C@@H](C)CO)C[C@@H]1C | inactive | inactive | inactive |  |
| C[C@@H]1CCCCO[C@H](CN(C)C(=O)CCCN(C)C)[C@@H](C)CN([C@H](C)CO)C(=O)c2cc(NC(=O)Cc3ccccc3)ccc2O1 | inactive | inactive | inactive |  |
| C[C@H](CO)N1C[C@H](C)[C@@H](CN(C)C(=O)c2ccncc2)OCCCC[C@H](C)Oc2ccc(NC(=O)Cc3ccccc3)cc2C1=O | inactive | inactive | inactive |  |
| CC(C)NC(=O)Nc1ccc2c(c1)C(=O)N([C@@H](C)CO)C[C@@H](C)[C@@H](CN(C)C(=O)NC(C)C)OCCCC[C@@H](C)O2 | inactive | inactive | inactive |  |

Reference: PubChem BioAssay
